Screening data as filed in PubChem BioAssay.
A selection: hits, their analogues and other compounds. The true share with any hit is near 14%.
HCV inhibitor = inhibitors of hepatitis C virus infection; Huh7.5.1 HCVcc-Cre infection, luciferase reporter, 44 h; Potency, µM (series often up to 41.8 µM), for the others: at the highest dose activity change, negative = inhibition, actives largely listed as inhibitors; 340,000 compounds, 3.4% hits; further: potency means the concentration at half of the fitted maximal effect
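HCVcc-Cre virus at an moi near 0.5 was added right after compound to cells cultured 4 h from seeding (1,000 cells/well). Luciferase activity was determined 44 h later, 15 min after substrate addition at RT.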
MARV entry inh = blocks Marburg virus binding to or entry into cells; 300,000 compounds, 1.8% hits; AID 540276; Marburg virus pseudotyped entry inhibition, cell reporter; Potency, µM (top dose mostly 37.8 µM), for the others: top-dose activity change, negative = inhibition, usual class: inhibitors; calls by dose curve; tested in HEK293 cells; further: potency means the concentration at half of the fitted maximal effect
Pf growth 48h = inhibits P. falciparum growth in the first generation, 48 h | P. falciparum luciferase growth in erythrocytes, 48 h | Potency, µM (top dose mostly 28.7 µM), for inactives: at the highest dose activity change, negative = inhibition, actives largely listed as inhibitors | 310,000 compounds, 5.9% hits; further: potency means the concentration at half of the fitted maximal effect
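Here the parasites carry a stable luciferase gene and grow inside erythrocytes in Albumax-based RPMI medium with compound for one erythrocytic cycle. Activity is scored as loss of luminescent signal.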
HCMV inh = inhibitors of human cytomegalovirus; HFF cells, HCMV-luciferase reporter, 72 h; stronger effect = lower value; activity change, negative = inhibition, % at 57.5 µM; 410,000 compounds, 4.5% hits; AID 1259415; in the data active means activity change below about -60%; inconclusive means no clear call, values can overlap the other calls; inactive means above about -39%
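After 16 h attachment at 37C, HFF cells received test compound and HCMV-luciferase (1 PFU/cell); reporter luminescence read 72 h later, data normalized against buffer-only and known inhibitor Salinomycin.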
Pf growth 96h = P. falciparum growth inhibition at 96 hour, primary screen for plastid delayed-death inhibitors; P. falciparum luciferase reporter growth, 96 h; Potency, µM (series often up to 28.7 µM), inactives show at the highest dose activity change, negative = inhibition, actives largely listed as inhibitors; 320,000 compounds, 6.9% hits; AID 504834; further: potency means the concentration at half of the fitted maximal effect
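Erythrocytes infected with luciferase-expressing P. falciparum were dispensed at 2% hematocrit and 0.05% parasitemia (final), then incubated with compounds 96 hours at 37 C in 5% CO2. Luminescence after detection reagent addition reported growth.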
LASV entry inh = blocks Lassa virus binding to or entry into cells; Lassa virus pseudotype entry inhibition, cell reporter; Potency, µM (highest dose often 37.9 µM), for the others: top-dose activity change, negative = inhibition, usual class: inhibitors; 300,000 compounds, 1.2% hits; calls by dose curve; tested in HEK293 cells; further: potency means the concentration at half of the fitted maximal effect; nearly all actives have a fitted effect of over 50% in size
* = called active by the depositor; ? = inconclusive; / = not tested or not shown; ! = not confirmed by another sample; [ ] = another dose, or the depositor's remark. Unless noted, the call rests on the fitted dose curve; in most records, active means well fitted inhibition curve with a large enough effect; inconclusive means small, poorly fitted or top-dose-only effect, or another doubt; inactive means no such curve, though single readings can be large or run the other way. On the % scale 0 is the no-effect control and ±100 the full control effect.

SMILES | HCV inhibitor | MARV entry inh | Pf growth 48h | HCMV inh | Pf growth 96h | LASV entry inh
CCCCCCn1cc(CN2CC(N3CCSCC3)CS2(=O)=O)nn1 (configuration not stated) | / | / | / | 22.8 | / | /
CCc1ccc2oc(C(=O)Nc3nc(-c4ccc(F)cc4)ns3)c(C)c2c1 | / | -1.3%[46.1 µM] | / | 28.2 | / | ?
CCOc1ccc(CNC(=O)c2ccc(Sc3ccc(Cl)cc3)c(NC(C)=O)c2)cc1 | -29.0% | ? | 2.5% | -18.2 | ? | ?
CC(C)(C)NC[C@@H](O)COc1cccc2c1CCCC2=O | 4.2% | / | -1.7% | -38.2 | 22.5% | /
COc1ccc(-c2csc(NC(=O)C3CCN(C(=O)c4ccc(F)cc4)CC3)n2)cc1OC | / | ? | ? | / | ? | 15.8µM*
COc1ccc(C2=NS(=O)(=O)N(C)C(C(=O)NCc3ccccc3)=C2)cc1OC | -18.8% | 8.6%[46.1 µM] | 3.4% | -79.7*! | 15.7% | 3.2%[46.1 µM]
Cc1cccc(NC(=O)c2ccc([N+](=O)[O-])s2)c1C | ? | -37.1% | 2.62µM* | -66.2* | -85.2% | 2.5%
S=C(NCc1ccncc1)Nc1ccc(Cl)cc1Cl | -14.6% | 12.2% | -35.3% | ? | 22.6% | -10.0%
C=CCCN(Cc1ccccc1)S(=O)(=O)c1cc(Br)ccc1Br | -22.3% | / | 13.1µM* | -20.3 | 0.0% | /
Cc1cc(C)n(-c2ccc(C(=O)OC(C)C(=O)Nc3ccc(C(N)=O)cc3)cc2)n1 (configuration not stated) | ? | 12.0%[46.1 µM] | 28.3% | -29.7 | 15.8% | 6.4%
CCc1cccc(NC(=O)Cn2c(-c3ccc(F)cc3)cc(C(C)=O)c2C)c1 | / | / | / | ? | / | -11.6%[46.1 µM]
CC(C)Nc1ccc(-c2nc(-c3ccco3)no2)cc1[N+](=O)[O-] | / | -17.4%[46.1 µM] | / | 28.7 | / | 2.1%[46.1 µM]
Nc1ncc(-c2cccc(S(N)(=O)=O)c2)c2scc(-c3ccc(F)c(Cl)c3)c12 | / | / | / | / | / | 22.3µM*
COCCN1C(=O)CCC1(C)c1nnnn1-c1ccc2c(c1)OCCO2 (configuration not stated) | / | / | / | -9.7 | / | /
CC(=O)c1cccc(NC(=O)CSc2ncc3c(n2)-c2cc(Cl)ccc2N(Cc2ccccc2)S3(=O)=O)c1 | / | / | / | -32.2 | / | ?
COc1ccc(NS(=O)(=O)c2cc(NC(=O)c3cc(F)c(F)cc3Cl)ccc2N2CCOCC2)cc1 | ? | / | / | -24.3 | / | /
CCOC(=O)c1c(CSc2ccc(CC)cc2)oc2ccc(O)c(CN(C)C)c12 | 3.98µM* | 4.47µM* | 2.33µM* | -81.9* | 10.5% | ?
CCOc1ccc(N(CC(=O)NCCc2ccccc2)C(=O)CCC(=O)Nc2cc(C)ccn2)cc1 | 17.0% | ? | 4.65µM* | -12.7 | 13.6% | ?
Cc1ccccc1-n1c(=O)n(Cc2ccccc2)c(=O)c2[nH]cnc21 | -7.7% | ? | 10.5% | 46.3 | 21.8% | 12.6µM*
CCC1CCCCN1c1nc(-c2ccncc2)nc2ccccc12 (configuration not stated) | 11.2µM* | 9.2µM* | / | ? | 2.6% | ?
COc1ccc(CNS(=O)(=O)c2cc(C(=O)Nc3cc(Cl)cc(Cl)c3)ccc2F)cc1 | / | / | / | -78.4* | / | -13.6%[46.1 µM]
COc1ccc([N+](=O)[O-])cc1NCC(=O)Nc1cccc(S(=O)(=O)N2CCCC2)c1 | ? | ? | 5.22µM* | -29.2 | ? | -11.3%
Cc1cc(NC2CCCC2)n2nc(C)c(-c3ccccc3)c2n1 | ? | ? | ? | 18.2 | ? | 9.0%[46.1 µM]
Cc1nn(C)cc1CNC(=O)c1cc2n(n1)C(C(F)(F)F)CC(c1cccs1)N2 (configuration not stated) | ? | -2.3% | -12.3% | ? | / | ?
CC1=CC(C)[C@H](/C=N/n2c(=O)[nH]c3c([nH]c4ccc(Br)cc43)c2=O)C(C)C1 (some centres not stated) | 9.2% | -25.1% | ? | -74.2* | ? | ?
SMILES | HCV inhibitor | MARV entry inh | Pf growth 48h | HCMV inh | Pf growth 96h | LASV entry inh
CCN(C(=O)CN1C(=O)S/C(=C\C=C\c2ccccc2)C1=O)C1CCS(=O)(=O)C1 (configuration not stated) | 8.3% | / | 7.38µM* | -33.5 | 4.15µM* | /
Cc1ccc(C)c(Cn2c(O)c(N=NC(=S)Nc3ccccc3F)c3ccccc32)c1 | 3.16µM* | ? | ? | 4.1 | 11.1% | ?
CCN(CCO)c1ccc(N=Nc2cc(C)[nH]n2)cc1 | -3.8% | ? | -2.4% | -79.6* | 179.2% | ?
CC(=O)N1CCN(c2ccc(S(=O)(=O)NCCN(C(C)C)C(C)C)cc2[N+](=O)[O-])CC1 | 1.3% | 1.2% | -1.3% | -6.1 | 1.6% | -3.5%
CCN(C(=O)c1ccc(NC(=O)Cc2ccccc2)cc1)c1ccccc1 | -9.5% | 3.3% | 3.5% | -67.1* | ? | -24.0%
CCCCOc1ccc(-c2c(C#N)c(N)nc(SCC(N)=O)c2C#N)cc1 | 5.01µM* | ? | ? | 33.3 | ? | 4.47µM*
COC(=O)Cc1nnn2c1[C@H](C)[C@H](C(C)(C)C)OCC2 | / | / | / | -12.8 | / | /
COc1ccc2c(c1OC)C(=O)N1N=C(c3ccc(-c4ccccc4)cc3)CC21 (configuration not stated) | 17.4% | -7.2% | ? | ? | ? | -14.7%
CCc1cccc2c(C#N)cn(CC(=O)NCc3ccco3)c12 | ? | -14.8%[46.1 µM] | 10.4µM* | -22.5 | / | -9.2%
CC(NC(=O)Nc1ccc([N+](=O)[O-])cc1)C(c1cccs1)N1CCCC1 (configuration not stated) | 1.5% | ? | ? | -21.9 | 9.28µM* | ?
CCC(C(=O)OCc1cc(=O)n2nc(CCOC)sc2n1)c1ccccc1 (configuration not stated) | / | / | / | -1.3 | / | 6.8%[46.1 µM]
Cn1c(=O)c2c(nc(SCC(=O)Nc3ccc(OC(F)(F)F)cc3)n2Cc2cccc(C(F)(F)F)c2)n(C)c1=O | / | -1.3%[46.1 µM] | / | 44.5 | / | ?
CCCN(C(=O)c1ccc2c(=O)n3c(nc2c1)CCCCC3)c1cccc(Cl)c1 | / | 0.6%[46.1 µM] | / | -10.2 | / | -25.7%[46.1 µM]
c1ccc2nc(-c3ccc4c(c3)OCO4)ccc2c1 | -9.3% | / | 291.6% | 115.9 | 240.1% | /
COc1ccccc1CNS(=O)(=O)c1cc(C(=O)Nc2cccc(C(F)(F)F)c2)ccc1F | / | / | / | -66.6* | / | ?
CCc1ccc(C(=O)CSc2nc3ccccc3c(=O)[nH]2)cc1 | 0.8% | -23.0% | / | 30.7 | 10.4µM* | 5.7%
COc1cccc(NC(=O)c2cccc(C)c2[N+](=O)[O-])c1 | 10.7% | ? | 72.6% | 15.1 | ? | 18.7%[46.1 µM]
C=CCN1C(=O)c2ccc(C(=O)N3CCN(S(=O)(=O)c4cccc([N+](=O)[O-])c4)CC3)cc2C1=O | 15.0% | / | -3.5% | -9.4 | -39.9% | /
